Results: PubChem BioAssay (NCI)
The panel holds about 79,000 compounds, 15% with a hit somewhere; the sample as a whole holds those more often. Cut-off read from the data, not from the text of the source: active = growth inhibition above about 70%; inactive = the rest.

Columns and labels:
[1] = NCI Yeast Anticancer Drug Screen. Data for the rad50 strain (AID 155);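 note: 0% = growth of vehicle-only cultures of the same strain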; details: S. cerevisiae rad50 strain growth inhibition; at 50.0 µM; stronger effect = higher value
Summary of the method: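 DNA repair mutant yeast, compound exposure, growth read-out; inhibition is taken relative to vehicle.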

[2] = NCI Yeast Anticancer Drug Screen. Data for the mec2-1 strain (AID 157); details: S. cerevisiae mec2-1 strain, at 50.0 µM, stronger effect = higher value
Summary of the method: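 mec2-1 yeast strain, carrying an alteration in DNA damage repair or cell cycle control, was exposed to compounds; growth inhibition was measured relative to vehicle-treated controls.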

[3] = NCI Yeast Anticancer Drug Screen. Data for the sgs1 mgt1 strain (AID 161);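 note: 0% = growth of cultures given vehicle only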; details: S. cerevisiae sgs1 mgt1 strain, at 50.0 µM, stronger effect = higher value
Summary of the method: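 Percent growth inhibition was derived by comparing compound-exposed mutant yeast with vehicle-exposed cultures. The strain carries alterations in DNA damage repair.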

[4] = NCI Yeast Anticancer Drug Screen. Data for the cln2 rad14 strain (AID 165);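 note: 0% = growth equal to vehicle treated cultures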; details: S. cerevisiae cln2 rad14 strain, at 50.0 µM, stronger effect = higher value
Summary of the method: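 Yeast carrying cln2 and rad14 alterations (cell cycle control and DNA damage repair) were exposed to compounds. Growth inhibition was measured against vehicle-treated controls.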

[5] = NCI Yeast Anticancer Drug Screen. Data for the bub3 strain (AID 167); details: S. cerevisiae bub3 mutant strain, at 50.0 µM, stronger effect = higher value
Summary of the method: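 In this screen, a yeast mutant lacking normal mitotic checkpoint function is challenged with compound. Relative growth versus vehicle gives the inhibition value.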

[6] = NCI Yeast Anticancer Drug Screen. Data for the mlh1 rad18 strain (AID 175); details: S. cerevisiae mlh1 rad18 strain growth inhibition; at 50.0 µM; stronger effect = higher value
Summary of the method: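 Growth inhibition of the yeast strain was measured after compound exposure and expressed relative to vehicle-treated controls. The strain carries defined defects in DNA damage repair.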

Measured: growth inhibition

O=C(Nc1ccc(S(=O)(=O)N2CCCCC2)cc1)OC1CCCCCC1
inactive: [1] 10.1% | [2] 1.1% | [3] -8.5% | [4] 14.5% | [5] -4.05% | [6] 10.6%

CN(C)CCCN
inactive: [1] -11.3% | [2] -4.4% | [3] 3% | [4] -30.8% | [5] 5.7% | [6] 1.5%

CCOC(=O)c1c[nH]c2cc3c(cc2c1=O)CCS3
inactive: [1] -27.4% | [2] -57% | [3] -1.45% | [4] 3.95% | [5] 9% | [6] -7.35%

CC1=CC(=O)CC(C(C)C)C1 (stereo not given)
inactive: [1] 15.5% | [2] -7.5% | [3] 22.8% | [4] -5.95% | [5] 1.95% | [6] 5.2%

CN(C(=O)c1ccc(Cl)cc1)C(=S)N1CCN(c2ccccn2)CC1
inactive: [1] -66% | [2] -33.8% | [3] -36.6% | [4] -3.7% | [5] -13.9% | [6] -43.5%

O=C(OC1CCC2(CC1)N=NC1(CCC(OC(=O)c3ccccc3)CC1)S2)c1ccccc1 (stereo not given)
inactive: [1] -1.15% | [2] 18.3% | [3] -2.25% | [4] -7.6% | [5] -1.1% | [6] 8.1%

COc1cccc(/C=C2\C(=O)N(C(=O)c3ccc(NC(C)=O)cc3)N=C2C)c1
inactive: [1] -43.9% | [2] -25.8% | [3] -57% | [4] -17.2% | [5] -38% | [6] -40.1%

COC(=O)C1=C(C(=O)OC)SC(=C2c3ccsc3-c3sccc32)S1
inactive: [1] -31.3% | [2] -6.2% | [3] -7.45% | [4] 19% | [5] 1.3% | [6] -4.5%

O=C1c2ccccc2C(=O)c2c1ccc1c2N=C(c2ccc(Br)cc2)CC(c2cccc3ccccc23)N1 (stereo not given)
inactive: [1] -22.1% | [2] 11.6% | [3] 17.9% | [4] 10.2% | [5] 9.95% | [6] -11.6%

C[C@H](CCC(=O)NCC(=O)O)[C@H]1CC[C@H]2[C@@H]3[C@H](O)C[C@@H]4C[C@H](O)CC[C@]4(C)[C@H]3CC[C@]12C
inactive: [1] 14.2% | [2] -13.4% | [3] 0.15% | [4] 4.05% | [5] -0.3% | [6] 6.5%

CC1C2CCC3(CCC4C5(C)CCCC4(CN(CCO)C5)C3C2)C1O (stereo not given)
inactive: [1] 2.1% | [2] -24.4% | [3] 5.3% | [4] 13.8% | [5] -2.4% | [6] -8.4%

CCOc1cc2c(cc1C(C)c1ccc(OCc3ccccc3)cc1)OCO2 (stereo not given)
inactive: [1] 6.55% | [2] 3.55% | [3] 2.7% | [4] 1.25% | [5] -2.1% | [6] -20.1%

NC(=O)OCC(COc1ccc(Cl)cc1)OC(=O)c1cc([N+](=O)[O-])cc([N+](=O)[O-])c1 (stereo not given)
inactive: [1] 29.2% | [2] 23.9% | [3] 20.4% | [4] 17.6% | [5] 14.3% | [6] 8.75%

COC(=O)c1cocc1C(=O)OC
inactive: [1] -13.9% | [2] -7.25% | [3] -3.75% | [4] -2.8% | [5] -15.3% | [6] -15.9%

COc1ccc(C)c(C2=CCCCC2)c1
inactive: [1] 4.65% | [2] 3.45% | [3] -9.15% | [4] -6.55% | [5] -2.35% | [6] -15.8%

COc1cc2c(NCCCCCCO[N+](=O)[O-])ncnc2c(OC)c1OC
inactive: [1] 26.6% | [2] -5.7% | [3] 40.8% | [4] 43.8% | [5] 39% | [6] 30.6%

Cc1cc(Cc2ccc3c(c2)OCO3)ccc1OCC(=O)O
inactive: [1] 15.1% | [2] 18.3% | [3] 15.6% | [4] 13.4% | [5] 20.8% | [6] 23.8%

Nc1nnc2nc(C(C(=O)c3cccc(O)c3)c3nc4nnc(N)n4[nH]c3=O)c(=O)[nH]n12
inactive: [1] 8.65% | [2] 0% | [3] -7.05% | [4] 4.7% | [5] 1.2% | [6] 1.05%

CCOC(=O)CC(CSCP(=O)(OCC)OCC)C(=O)OCC (stereo not given)
inactive: [1] 5.15% | [2] -1.35% | [3] 13.2% | [4] 3.4% | [5] 9.55% | [6] 16.2%

O=C1C=C(Nc2ccccc2)c2ccc(S(=O)(=O)O)cc2C1=O
inactive: [1] 0.4% | [2] -6.9% | [3] 10.1% | [4] -0.8% | [5] -29.1% | [6] -6.55%
